SMILES strings stand for the structures. Inconclusive results are not listed. A call without a number means that no potency is given here. Activity calls are given as the source filed them. Calls follow the shape of the dose curve; as a rule, active = well fitted inhibition curve with a large enough effect; inconclusive = small, poorly fitted or top-dose-only effect; inactive = flat fitted curve, though single readings scatter.

In this assay the target is Aldehyde dehydrogenase, mitochondrial (Homo sapiens) (UniProt P05091). Kind of assay: qHTS for Inhibitors of the Aldehyde Dehydrogenase Family (ALDH2) Primary screen (AID 2061308). Also: nearly all actives have a fitted effect of over 55% in size. Conditions: ALDH2 enzyme inhibition qHTS, 1536-well; series mostly up to 56 µM. On the technique in general: Quantitative high-throughput screening tests each substance at several concentrations.
On to `C=C1/C(=C/C=C2\CCC[C@@]3(C)C2CCC3[C@H](C)/C=C/[C@@H](O)C2CC2)C[C@@H](O)C[C@@H]1O` (stereo not given in full), for which the Potency result was “inactive”.

With `O=S(=O)(Nc1cccc2cccnc12)c1ccccc1O`, the Potency result was “inactive”.

Take `O=C(O)c1cccc(-c2noc(-c3ccccc3C(F)(F)F)n2)c1`: the Potency entry is “inactive”.

Regarding `N#Cc1ccc(S(=O)(=O)Nc2cnccc2C(=O)Nc2nc(-c3ccccc3)cs2)cc1`, the Potency result was “inactive”.

`O=C(O)c1ccc(-c2noc(-c3ccc(C(F)(F)F)cc3)n2)cc1`: the Potency result is “inactive”.

Take `Cc1ccnc(NC(=S)N2CCN(c3ccc(C#N)cc3)CC2)c1`: the Potency result was “inactive”.

Turning to `CS(=O)(=O)c1cccc(-c2csc(N3CCC(C(N)=O)CC3)n2)c1`, the Potency result is “inactive”.

`C=C1/C(=C/C=C2\CCC[C@]3(C)[C@@H]([C@H](C)/C=C/[C@H](O)C4CC4)CC[C@@H]23)C[C@@H](O)C[C@@H]1O`: the Potency result is “inactive”.

As to `COc1cc(N2CCOCC2)ccc1Nc1ncc(Cl)c(Nc2ccccc2NS(C)(=O)=O)n1`, the Potency result was “inactive”.

For `O=C(NO)c1cnc(N2CCN(S(=O)(=O)c3ccc4ccccc4c3)CC2)nc1`, the Potency result was “inactive”.

In the case of `Cc1ccc(C2Nc3cccc4cccc(c34)N2)cc1`, the Potency result is “inactive”.

With `Fc1ccccc1-c1nc(-c2ccccc2)no1`, the Potency result is “inactive”.

For the compound `C=C1/C(=C/C=C2\CCC[C@]3(C)[C@@H]([C@H](C)/C=C/C(=O)C4CC4)CC[C@@H]23)C[C@@H](O)C[C@@H]1O`, the Potency entry is “inactive”.

As to `CC(CN1c2ccccc2Sc2ccc(S(=O)(=O)N(C)C)cc21)N(C)C` (stereo not given), the Potency result was “inactive”.

Turning to `CCOc1ccc(CCNC(C)=O)cc1OCC`, the Potency result was “inactive”.

With `CCOc1ccc(CCNC(=O)c2ccccn2)cc1OCC`, the Potency result was “inactive”.

As for `O=C(O)c1ccc(Cc2c(-c3cccc(-c4ccccc4)c3)[nH]n(-c3nc(C(=O)O)cs3)c2=O)cc1`, the Potency entry is “inactive”.

As for `C=C1CC[C@@H](O)[C@]2(C)CC[C@H]3C(=C)C(=O)O[C@@H]3[C@@H]12`, the Potency result is “inactive”.

As to `N#Cc1nc(NCC(F)F)c2ncn(-c3cccc(Cl)c3)c2n1`, the Potency entry is “inactive”.

Turning to `O=C(O)c1cccc(-c2noc(-c3ccc(F)cc3)n2)c1`, the Potency result was “inactive”.

As to `C=C1C(=O)OC2/C=C(\CO)CC/C=C(\C=O)C(O)C(OC(=O)C(C)CC)C12` (stereo not given), the Potency entry is “inactive”.

With `O=C(Nc1nnc(-c2ccncc2)s1)Nc1ccc(Cl)c2ccccc12`, the Potency entry is “inactive”.

For `COc1ccc(-c2ccc3c(N4CCOCC4)nc(N4CC(C)OC(C)C4)nc3n2)cc1CO` (stereo not given), the Potency result is “inactive”.

For `COc1cccc(Cn2ncc3c4sc(B(O)O)cc4n(C)c3c2=O)c1`, the Potency entry is “inactive”.

Consider `COc1ccc2nc(-c3cccc(C)c3)sc2c1`, for which the Potency result is “inactive”.

Consider `CN(C(=O)OC(C)(C)C)c1ccc(-c2nc3ccccc3s2)cc1`, for which the Potency result was “inactive”.

On to `O=C(O)c1cccc(-c2noc(-c3ccc(Cl)cc3)n2)c1`, for which the Potency result is “inactive”.

Take `Cc1cc(NCc2ccc(-c3cccnc3)cc2)nc(-c2ccccc2C(C)C)n1`: the Potency result was “inactive”.

For `Cc1nnc(-c2cnn(C)c2N)n1CCCc1ccncc1`, the Potency result is “inactive”.

Turning to `CC(C)(C)OC(=O)N1CCN(c2ccc(NCc3ccc4c(c3)OCO4)cc2)CC1`, the Potency entry was “inactive”.

Take `CCC(=O)NC(c1ccco1)c1cc(Cl)c2ccccc2c1O` (stereo not given): the Potency result was “inactive”.

Regarding `COc1cccc(CNc2ccc(S(=O)(=O)Nc3ccccn3)cc2)c1O`, the Potency result was “inactive”.

Take `COc1ccc(C[C@H](C)NC[C@@H](O)c2ccc(O)c(NC=O)c2)cc1`: the Potency entry is “inactive”.

On to `CC(=O)Nc1sc2c(c1-c1ccc(N[S+](C)(=O)[O-])cc1)CCNC2`, for which the Potency result was “inactive”.

With `CCC(=O)NC(c1cc(Cl)c2ccccc2c1O)C1CC1` (stereo not given), the Potency entry was “inactive”.

As to `Cc1ccc(-c2ccc(=O)n(CC(=O)NCCc3ccncc3)n2)cc1`, the Potency result is “inactive”.

`COc1ccc(-c2nc(-c3cccc(C(=O)O)c3)no2)cc1`: the Potency result was “inactive”.

For `COc1ccc(OC)c(NC(=O)c2ccccc2OC(C)=O)c1`, the Potency entry was “inactive”.

As to `COc1ccc(-c2nc(-c3ccc(C(=O)O)cc3)no2)cc1`, the Potency result is “inactive”.

As for `O=C(O)c1cccc(-c2noc(-c3ccccc3Cl)n2)c1`, the Potency entry was “inactive”.

Values taken from PubChem BioAssay (NCATS).
